Screening data: PubChem BioAssay, several laboratories
An excerpt weighted towards active compounds, which were near 2.9% of everything screened.
Mtb hypoxia inh: PubChem AID 1159583. M. tuberculosis hypoxia-regulated fluorescent reporter, fluorescence. fluorescence inhibition, % (test concentration not listed). 0.1% of 300,000 active; in the data active means fluorescence inhibition mostly above about 23%, no sharp cut-off; inactive means mostly below about 17%
Mtb BioA inh: M. tuberculosis BioA enzyme inhibitors, primary screen, biochemical, plate reader, single point, HTS; 7,8-diaminopelargonic acid synthase BioA (Mycobacterium tuberculosis); purified M. tuberculosis BioA enzyme; inhibition, % at 9.99 µM; 0.096% of 360,000 active; AID 602481, 2012; in the data active means inhibition above about 40%
FadD28 FP inh: inhibitors of FadD28 bisubstrate probe binding, primary screen, biochemical, fluorescence polarization, single point. inhibition, % at 12.5 µM. 0.22% of 360,000 active; in the data active means inhibition above about 8.5%, passing the limit was not always enough
Mtb FBA inh: Mtb FBA enzyme inhibitors, primary screen, biochemical, fluorescence, strain H37Rv; Fructose-bisphosphate aldolase (Mycobacterium tuberculosis (strain ATCC 25618 / H37Rv)), …; purified M. tuberculosis FBA, fluorescence read-out; inhibition, % at 1 µM; 2.3% of 360,000 active; AID 588726, 2011;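 further: 0% = vehicle and 100% = reference inhibitor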
Target sequence (P9WQA3 whole entry, looked up): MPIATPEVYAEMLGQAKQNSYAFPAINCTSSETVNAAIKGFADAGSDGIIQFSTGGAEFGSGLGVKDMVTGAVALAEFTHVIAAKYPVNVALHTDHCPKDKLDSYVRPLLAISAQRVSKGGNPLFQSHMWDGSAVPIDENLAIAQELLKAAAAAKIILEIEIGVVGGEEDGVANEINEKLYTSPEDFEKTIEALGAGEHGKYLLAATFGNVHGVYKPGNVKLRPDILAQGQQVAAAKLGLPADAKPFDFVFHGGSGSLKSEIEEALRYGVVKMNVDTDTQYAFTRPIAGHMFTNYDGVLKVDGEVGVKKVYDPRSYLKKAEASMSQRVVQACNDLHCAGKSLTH
GDH-TPI counter-1: GDH-TPI coupling enzyme inhibitors, primary screen, artefact control for M. tuberculosis FBA inhibitor project, biochemical, absorbance, full deck; AID 588335, 2011; 1.2% of 360,000 active; GDH-TPI coupled enzyme counterscreen, NADH absorbance; inhibition, % at 4.8 µM; in the data active means inhibition above about 30%;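 further: 0% = DMSO wells and 100% = wells lacking the enzyme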
Mtb FBA confirm: M. tuberculosis aldolase blockers, biochemical, fluorescence, strain H37Rv, confirmation; shares compounds with Mtb FBA inh; 78% of 5,600 active; purified M. tuberculosis FBA, fluorescence read-out; inhibition, % at 1 µM; AID 651616, 2012;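 further: 0% = vehicle wells and 100% = reference inhibitor wells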
GDH-TPI counter-2: GDH-TPI coupling enzyme inhibitors, artefact control for M. tuberculosis FBA inhibitor project, biochemical, fluorescence, high throughput; shares compounds with Mtb FBA inh; GDH-TPI coupled enzyme counterscreen; inhibition, % at 1 µM; 81% of 5,600 active; in the data active means inhibition above about 10%
Active calls of the source: *; x = no result shown; + = active, no number. Unless noted, no stated cut-off is given here; in the data, active means inhibition above about 27%; inactive means the rest.

SMILES	Mtb hypoxia inh	Mtb BioA inh	FadD28 FP inh	Mtb FBA inh	GDH-TPI counter-1	Mtb FBA confirm	GDH-TPI counter-2
CN(C)C(=O)c1ccc(-c2ccc([C@@H]3[C@H]4CN(C(=O)C5CCC5)CCCCN4[C@H]3CO)cc2)cc1	x	3	x	x	x	x	x
CCCn1nc(NC(=O)C2CCCO2)c2cc3cccc(C)c3nc21 (stereo not given)	-7	-1	-3	37*	15	179*	149*
CCCCn1c(NC(=O)c2ccco2)c(C(=O)OCC)c2nc3ccccc3nc21	-7	1	-6	80*	25	2	1
C#CCOCCOCCOCCNc1nc(N2CCN(C(=O)C(CCC(=O)O)n3cc(C(N)CO)nn3)CC2)nc(N2CCN(C(=O)C(CCCCN)n3cc(C(N)CC(C)C)nn3)CC2)n1 (stereo not given)	-1	x	x	x	x	x	x
CCCOc1ccc(-c2cn3ccccc3n2)cc1[N+](=O)[O-]	6	x	-2	4	14	x	x
NC(=O)c1ccccc1N/C=C1\CCCCC1=O	16	x	-1	28*	3	91*	73*
Cc1ccc(F)cc1-c1nc(NCC2CC2)nc2ccsc12	x	0	-6	46*	10	70*	56*
COCCn1c(=NC(=O)CSC(C)=O)sc2cc(OC)ccc21	6	1	-5	-1	15	x	x
CC(=O)OCC(=O)c1ccc2ccn(C(C)=O)c2c1	3	0	0	36*	15	15	20*
COc1ccc2oc(=O)c(-c3nc(C)cs3)cc2c1	6	-1	-1	35*	13	111*	78*
O=C(Nc1cccc(F)c1)N[C@H]1CC[C@H](CCNS(=O)(=O)c2cccc(Cl)c2)O[C@H]1CO	x	4	x	x	x	x	x
COc1cc2c(C#N)c(N3CCN(C)CC3)nc(N)c2c(N)n1	-5	2	2	81*	14	+	+
COc1cc2oc3ccc(C#Cc4ccccn4)cc3c(=O)c2cc1OC	-10	-1	-1	67*	5	-3	-5
Nc1nnc(-c2cccc([N+](=O)[O-])c2)s1	2	x	0	-4	3	x	x
O=C(N/N=C/c1cc(Br)ccc1O)c1ccncc1	x	-2	-8	0	11	x	x
N#CCSc1nc2ccccc2c2nc3ccccc3n12	-9	1	-1	1	6	x	x
Cc1ccc(-n2nc(C)c3c(C)c(CCC(=O)O)c(C)nc32)cc1C	-1	3	-3	40*	2	1	0
N#Cc1ccc(-c2ccc(OCC(O)Cn3nnc4ccccc43)cc2)cc1 (stereo not given)	x	1	-4	31*	3	+	+
COC(=O)C1=C(c2ccc(-c3ccccc3)c(F)c2)C[C@@H]2CC[C@H]1N2C(=O)NCCNC(C)=O	x	0	-3	43*	3	45*	38*
COc1ccc(-c2cc(C(=O)NCCCN3CCOCC3)c3cc(C(C)C)ccc3n2)cc1	9	2	-4	70*	7	+	141*
COCCCn1c(=N)c(C(N)=S)cc2c(=O)n3cccc(C)c3nc21	10	1	-7	73*	10	57*	42*
O=C(NCc1ccc(F)cc1)c1cnc2sccn2c1=O	1	5	-3	9	27	x	x
COc1ccc(C2=NNC(c3ccco3)=Nc3ccc(F)cc32)cc1	0	x	-1	-2	5	x	x
COCC(=O)Nc1ccc2c(c1)OC[C@@H](C)N(Cc1ccccc1)C[C@H](C)[C@H](OC)CN(C)C2=O	x	3	x	x	x	x	x
Cc1ccccc1/C=N/N=C1/NC(=O)CCS1	x	x	-3	29*	32*	128*	90*
SMILES	Mtb hypoxia inh	Mtb BioA inh	FadD28 FP inh	Mtb FBA inh	GDH-TPI counter-1	Mtb FBA confirm	GDH-TPI counter-2
Cc1noc(C)c1S(=O)(=O)N(C)C[C@H]1Oc2c(NS(C)(=O)=O)cccc2C(=O)N([C@@H](C)CO)C[C@H]1C	x	-2	x	x	x	x	x
O=C(COC(=O)c1ccccn1)NCc1cccc(Cl)c1	2	1	-1	0	10	x	x
O=C(C[C@@H]1CC[C@H]2[C@@H](COC[C@@H](O)CN2S(=O)(=O)c2ccc(Oc3ccccc3)cc2)O1)Nc1ccccc1	x	4	x	x	x	x	x
CCC(=O)N1CCCCN2[C@H](CO)[C@@H](c3ccc(-c4cccc(C#N)c4)cc3)[C@@H]2C1	x	4	x	x	x	x	x
Nc1c(C(=O)NCc2ccco2)nnn1Cc1ccccc1	8	-1	0	-1	10	x	x
Nc1c(S(=O)(=O)c2cccs2)c2nc3ccccc3nc2n1Cc1ccc2c(c1)OCO2	9	-2	-8	7	10	x	x
Cc1ccc(-c2cc(C(=O)N3CCCC(C(F)(F)F)C3)c3ccccc3n2)o1 (stereo not given)	5	0	-3	87*	6	161*	90*
Nc1nc(-c2ccc(-c3ccccc3)cc2)cs1	-5	x	0	33*	3	+	+
COc1ccc2c(c1)C1=C(CC2)C(c2ccc(C)cc2)NC(=S)N1 (stereo not given)	1	4	-2	1	0	x	x
O=S1(=O)NC(c2ccccc2)CC(c2ccc(C(F)(F)F)cc2)O1 (stereo not given)	1	x	x	x	x	x	x
CCN(CC)C(=O)[C@H]1C[C@H](CC(=O)NCCCN(C)C)C(=O)N2CCc3c([nH]c4cc(-c5ccco5)ccc34)[C@]12C	6	2	-1	46*	-3	+	+
Cn1ccc2c(-c3ccc4c(c3)OCCO4)cc3c(c21)C1CCC3O1 (stereo not given)	x	1	2	109*	x	1	-4
COc1cccc(/C=C/C(=O)OC(C)C(=O)Nc2c(C)n(C)n(-c3ccccc3)c2=O)c1 (stereo not given)	-5	x	-1	29*	4	122*	101*
C[C@H]1CN([C@@H](C)CO)C(=O)Cc2cc(NC(=O)Nc3ccc(C(F)(F)F)cc3)ccc2O[C@H]1CN(C)Cc1ccccc1	x	-1	x	x	x	x	x
Cc1cc(C)c2c(N)c(C(=O)NN3CC(=O)N(c4ccccc4F)CC3=O)sc2n1	-2	-1	-1	62*	3	104*	87*
O=C(NCC1CC1)C1Cc2c(-c3ccc4c(c3)OCO4)ccnc2O1 (stereo not given)	x	2	-1	54*	12	138*	95*
CCN(CC)CCN1C(=O)c2ccccc2NC1c1ccc(N(C)C)cc1 (stereo not given)	x	-1	-6	13	0	x	x
C[C@H](O)[C@@H]1C(=O)N2CCc3c([nH]c4ccccc34)[C@@H]2C[C@@H]1N(C)C(=O)NC1CCCCC1	x	x	0	87*	11	157*	116*
Cc1cc(NC(=O)CCC(=O)N(c2ccccc2)C(C(=O)NC2CCCC2)c2ccccc2)no1 (stereo not given)	x	1	-3	6	-6	x	x
CO[C@@H]1CN(C)C(=O)c2cc(NC(=O)c3ccccc3)ccc2OC[C@H](C)N(CC2CC2)C[C@H]1C	x	-3	x	x	x	x	x
O=c1c(Cl)c(O)c2cccc3c4ccccc4n1c23	4	x	2	85*	15	86*	64*
